Screening results (PubChem BioAssay)
D2 PAM-1 – human D2 receptor positive allosteric modulation | P14416 | DiscoveRx D2 beta-arrestin cells, luminescence, 90 min; 100% = 57 uM dopamine signal | potentiation, % (concentration not given with the values) | hit rate 0.23% among 360,000; in the data active = potentiation above about 50%; inconclusive = mostly about 30% to 49%
Target sequence (P14416 whole entry, looked up): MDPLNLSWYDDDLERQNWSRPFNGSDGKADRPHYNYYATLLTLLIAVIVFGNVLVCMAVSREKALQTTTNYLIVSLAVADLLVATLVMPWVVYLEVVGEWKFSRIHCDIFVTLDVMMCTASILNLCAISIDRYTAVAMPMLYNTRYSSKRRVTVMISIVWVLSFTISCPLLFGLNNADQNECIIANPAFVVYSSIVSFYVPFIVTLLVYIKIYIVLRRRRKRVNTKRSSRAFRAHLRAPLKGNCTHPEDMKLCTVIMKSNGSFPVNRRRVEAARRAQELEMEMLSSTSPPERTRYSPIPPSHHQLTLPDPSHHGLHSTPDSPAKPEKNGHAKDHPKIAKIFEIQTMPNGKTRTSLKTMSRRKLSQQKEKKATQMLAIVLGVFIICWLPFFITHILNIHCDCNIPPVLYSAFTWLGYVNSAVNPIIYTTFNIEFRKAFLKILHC
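D2 cells co-treated with compound plus 50 nM dopamine (EC20) for 90 min at 37 deg C to detect potentiation. Beta-arrestin recruitment was read as enzyme-fragment luminescence after 1 h at ambient temperature. Full response was set by 57 uM dopamine.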
D2 antagonist – antagonizes the human D2 dopamine receptor; inhibition, % at 10 µM; P14416; HEK293 TREx D2 cells, calcium flux, dopamine EC80; hit rate 2% among 340,000; AID 485344; in the data active = inhibition above about 30%; inactive = below that, where a call was filed; also: 0% is about no effect
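Overnight-induced (tetracycline, 30 C) HEK293 T-REx cells carrying force-coupled D2 receive a no-wash calcium dye, then compound, then EC80 dopamine at 180 s; signals are read kinetically throughout.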
D2 ag-1 – D2 dopamine receptor (human) agonism; P14416; HEK293 T-REx D2 cells, calcium flux agonist mode; activation, % at 2 µM; hit rate 0.53% among 340,000;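 active = activation over 3 SD above normal in the single-dose calcium agonist read, cut at about 30% in these data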; also: 0% is about no effect
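Tetracycline-induced HEK293 T-REx cells with force-coupled D2 receptor, plated overnight at 30 C, loaded with no-wash calcium dye. After a 10 s baseline, compound was pin-added and calcium flux read kinetically for 180 s; calcium rises flagged agonists.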
D2 ag-2 – human D2 receptor agonism in beta-arrestin assay | P14416 | DiscoveRx PathHunter D2 beta-arrestin, luminescence, 90 min; 100% = 57 uM dopamine signal | activation, % (no concentration beside the values) | hit rate 0.084% among 360,000; in the data active = activation above about 40%; inconclusive = between about 15% and that limit
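DiscoveRx PathHunter D2 beta-arrestin cells (2,100/well) attached overnight, then compound-stimulated 90 min at 37 C in HBSS/10 mM HEPES/0.1% Tween-20 buffer; beta-galactosidase complementation read by luminescence after 1 h at ambient temperature. Dopamine 57 uM final (EC100) as control.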
D2 PAM-2 – positively modulates the human D2 dopamine receptor allosterically. HEK293 T-REx D2, calcium flux, EC20 dopamine potentiation. potentiation, % at 10 µM. hit rate 0.34% among 340,000. AID 485347;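 active = potentiation over 3 SD above the plate norm, cut at about 30% in these data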; also: 0% is about no effect
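Primary screen. Calcium kinetics in induced HEK293 T-REx D2 cells: compound pre-addition 180 s, EC20 dopamine, 180 s more.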
* marks the source's active call; other numbers are inactive results. Compounds with a hit are over-represented: about 2.4% of the library has one in this group of screens.

`CC(C)CCN1C(=O)c2ccccc2CC1(C)C(=O)NC1CCCCC1` (stereo not given) gave D2 ag-1 0.
Screening CCC(=O)Nc1cc(C(=O)NCC2CCCN2CC)c(OC)cc1N(C)C (stereo not given) returned D2 PAM-1 -21, D2 antagonist 73*, D2 ag-1 1, D2 ag-2 0 and D2 PAM-2 -21.
Screening O=c1cnnc(NCc2ccccc2)[nH]1 returned D2 PAM-1 -15, D2 antagonist 22, D2 ag-1 0, D2 ag-2 -2 and D2 PAM-2 36*.
Screening Cc1cc(CN2CCCC(C(=O)Nc3cccc(-n4cccn4)c3)C2)cc(C)c1O (stereo not given) returned D2 PAM-1 -34, D2 antagonist 38*, D2 ag-1 1, D2 ag-2 -4 and D2 PAM-2 -22.
`COc1ccc(NC(=O)C2CCCN(S(=O)(=O)c3ccc(Br)s3)C2)cc1` (stereo not given) gave D2 ag-1 -1 and D2 PAM-2 1.
Screening COc1ccc(CNC(=O)COC(=O)c2n[nH]c3ccccc23)cc1OC returned D2 PAM-1 -6, D2 antagonist 30*, D2 ag-1 1, D2 ag-2 1 and D2 PAM-2 5.
Screening COc1ccc(OCC(=O)N2CCN(C(=O)c3cccc(OC)c3)CC2)cc1 returned D2 ag-1 1 and D2 PAM-2 -5.
COC(C[C@H]1O[C@@H]1[C@@H](O)[C@H](C)OCc1ccccc1)OC was read as D2 PAM-1 -1, D2 antagonist 36*, D2 ag-1 0, D2 ag-2 -1 and D2 PAM-2 8.
COc1ccc(CNC(=O)C2CCN(S(=O)(=O)c3cccc4nonc34)CC2)cc1OC was read as D2 ag-1 1 and D2 PAM-2 7.
For CCc1ccccc1NC(=O)CSc1ncc(S(=O)(=O)c2ccccc2)c(N)n1 the results were D2 ag-1 0 and D2 PAM-2 2.
Screening O=C(CN1C(=O)C2(SCC(=O)N2c2ccc(Cl)cc2)c2ccccc21)NCCc1ccccc1 (stereo not given) returned D2 PAM-2 -9.
CC(=O)c1cccc(NC(=O)C2CCCN(C(=O)c3cnn(-c4ccccc4)c3-n3cccc3)C2)c1 (stereo not given) was read as D2 ag-1 2 and D2 PAM-2 -8.
CCn1cc([N+](=O)[O-])c(C(=O)N2N=C3/C(=C/c4cccs4)CCCC3C2c2cccs2)n1 (stereo not given) was read as D2 PAM-1 -4, D2 antagonist -6, D2 ag-1 -1, D2 ag-2 -2 and D2 PAM-2 43*.
CCN1CCC[C@H]1CNC(=O)c1cc(S(N)(=O)=O)ccc1OC was read as D2 antagonist 87*, D2 ag-1 1 and D2 PAM-2 -23.
`CCOc1ccccc1NC(=O)N1CCc2c(sc(C)c2CC)C1c1ccccc1` (stereo not given) gave D2 ag-1 9 and D2 PAM-2 -5.
`C=CCNC(=O)c1ccccc1Cl` gave D2 PAM-1 -6, D2 antagonist 40*, D2 ag-1 0, D2 ag-2 0 and D2 PAM-2 -2.
`CCCN[C@H]1CCc2nc(N)sc2C1` gave D2 PAM-1 80* and D2 ag-2 74*.
Cc1c(C(=O)NCCc2ccc(Cl)cc2)sc2nc3n(c(=O)c12)CCCC3 was read as D2 PAM-2 -4.
For COc1ccc(N=Cc2c(O)ccc3ccccc23)cc1 the results were D2 PAM-1 -4, D2 antagonist -3, D2 ag-1 2, D2 ag-2 2 and D2 PAM-2 26.
Screening COc1ccccc1NC(=O)CSc1nc2ccccc2nc1N1CC(C)OC(C)C1 (stereo not given) returned D2 PAM-1 -1, D2 antagonist -2, D2 ag-1 0, D2 ag-2 -3 and D2 PAM-2 -8.
`Clc1cccc2c1Sc1ccccc1CC2N1CCNCC1` (stereo not given) gave D2 PAM-1 -17, D2 antagonist 66*, D2 ag-1 2, D2 ag-2 -2 and D2 PAM-2 -17.
COCCCNCCCOc1ccc(C)cc1Br was read as D2 PAM-1 -31, D2 antagonist 38*, D2 ag-1 1, D2 ag-2 -5 and D2 PAM-2 -36.
C[C@H]1CCC[C@]2(O[C@@H](CCO)C[C@H](O)[C@H]2O)O1 was read as D2 PAM-1 -2, D2 antagonist 31*, D2 ag-1 0, D2 ag-2 -4 and D2 PAM-2 -4.
Cc1ccc(Oc2ncc(CN3CCOCC3)s2)cc1 was read as D2 PAM-1 -5, D2 antagonist 10, D2 ag-1 0, D2 ag-2 -2 and D2 PAM-2 -10.
CCN(CC)CC(=O)Nc1cc(N(C)C)nc2ccccc12 was read as D2 PAM-1 -7, D2 antagonist 1, D2 ag-1 0, D2 ag-2 -2 and D2 PAM-2 -13.
CCc1cccc(NC(=O)CSc2nc3ccccc3nc2N2CCCCC2)c1 was read as D2 PAM-2 7.
COc1cc(C)ccc1OCCSc1nnc(-c2ccc(C)cc2)o1 was read as D2 ag-1 -2 and D2 PAM-2 5.
`Cc1cc(C)c(S(=O)(=O)N2CCN(C(=O)N(C)C)CC2)c(C)c1` gave D2 PAM-1 -6, D2 antagonist -5, D2 ag-1 0, D2 ag-2 -1 and D2 PAM-2 32*.
`COCCCN1CCN(C2Cc3ccccc3Sc3ccc(Cl)cc32)CC1` (stereo not given) gave D2 PAM-1 -42, D2 antagonist 107*, D2 ag-1 1, D2 ag-2 -3 and D2 PAM-2 -28.
`CSCC(C)N1CCC(n2nccc2NC(=O)c2ccc3c(c2)OCO3)CC1` (stereo not given) gave D2 PAM-1 -4, D2 antagonist 58*, D2 ag-1 0, D2 ag-2 -3 and D2 PAM-2 -1.
`Oc1ccc(N2CCN(c3ncnc4sc5c(c34)CCC5)CC2)cc1` gave D2 PAM-1 68*, D2 antagonist -9, D2 ag-1 0, D2 ag-2 11 and D2 PAM-2 4.
COc1cc(CNCCCN2CCOCC2)cc(Br)c1OCc1ccc(Cl)cc1 was read as D2 PAM-1 2, D2 antagonist -2, D2 ag-1 3, D2 ag-2 4 and D2 PAM-2 -6.
`CCC(Sc1nnc2c(n1)[nH]c1ccccc12)C(=O)Nc1ccccc1OC` (stereo not given) gave D2 ag-1 -2 and D2 PAM-2 13.
Nc1ncnc(Nc2ccccn2)c1[N+](=O)[O-] was read as D2 PAM-1 -7, D2 antagonist 31*, D2 ag-1 0, D2 ag-2 -2 and D2 PAM-2 9.
